Laboratory results from PubChem BioAssay.
Active and inactive are the calls of the source. Unless noted, the rule behind the calls is not given here.

Legend:
[1] = test system: Wnt5a (protein binding on small-molecule microarray); assay: Wnt5a binders on small-molecule microarray, primary screen, biophysical, 635/667 nm fluorescence (AID 1142); conditions: 635 nm fluorescence, higher = more signal;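 note: fluorescence read at 667 nm with signal to noise per printed feature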
[2] = cell viability in Huh7 cells, primary screen, cytotoxicity control for HCV replication inhibitor project, CellTiter-Glo luminescence, basal, 48 h (AID 1143); conditions: Huh7 HCV replicon, higher = more signal, called active from +8 up or from −8 down;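 note: Huh7 hepatoma cells carrying a hepatitis C replication reporter with no stimulus; test concentration not given here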
[3] = P. aeruginosa biofilm formation inhibitors, primary screen, PAO1 strain, BacTiter-Glo luminescence, LB-PBS (AID 1144); conditions: 12 h, higher = more signal
[4] = CREB reporter modulators without forskolin, primary screen, cell-based, PC12, CRE-LacZ reporter, unstimulated (AID 1145); conditions: no forskolin, luminescence, 4.5 h, higher = more signal, called active from +8 up or from −8 down
[5] = CREB reporter modulators under forskolin, primary screen, cell-based, PC12, CRE-LacZ reporter, forskolin-stimulated (AID 1146); conditions: luminescence, 4.5 h, higher = more signal, called active from +8 up or from −8 down;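 note: PC12 cells with 6xCRE LacZ reporter stimulated by forskolin 10 µM; beta-galactosidase reporter signal reflecting CREB driven transcription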
[6] = molecular target: Streptavidin (Streptomyces avidinii) (UniProt P22629); assay: streptavidin binders on small-molecule microarray, primary screen, artefact control for SMM compound annotation, biophysical, 635/667 nm fluorescence (AID 1147); conditions: streptavidin binding, higher = more signal;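 note: signal reflects streptavidin binding to arrayed compounds as a control protein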
Streptavidin (Streptomyces avidinii), sequence (P22629 whole entry, looked up): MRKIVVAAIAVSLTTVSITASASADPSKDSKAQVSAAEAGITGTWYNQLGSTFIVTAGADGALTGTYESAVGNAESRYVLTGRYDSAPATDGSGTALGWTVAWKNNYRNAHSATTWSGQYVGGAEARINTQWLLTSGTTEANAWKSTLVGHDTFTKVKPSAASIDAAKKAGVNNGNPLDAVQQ

[7] = small-molecule binders of probe aInhba, primary screen, biochemical, small-molecule microarray, 635/667 nm fluorescence (AID 1148); conditions: higher = more signal;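 note: score merges 667nm spot fluorescence with signal-to-noise for antibody binding to printed compounds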
Torsin-1A (Homo sapiens) [8] = molecular target: Torsin-1A (Homo sapiens) (UniProt O14656); assay: torsin A binders from cell lysate, primary screen, small-molecule microarray, wild-type, 635/667 nm (AID 1149); conditions: COS7 hTOR1A-WT lysate, 635 nm fluorescence, higher = more signal
Torsin-1A (Homo sapiens), sequence (O14656 whole entry, looked up): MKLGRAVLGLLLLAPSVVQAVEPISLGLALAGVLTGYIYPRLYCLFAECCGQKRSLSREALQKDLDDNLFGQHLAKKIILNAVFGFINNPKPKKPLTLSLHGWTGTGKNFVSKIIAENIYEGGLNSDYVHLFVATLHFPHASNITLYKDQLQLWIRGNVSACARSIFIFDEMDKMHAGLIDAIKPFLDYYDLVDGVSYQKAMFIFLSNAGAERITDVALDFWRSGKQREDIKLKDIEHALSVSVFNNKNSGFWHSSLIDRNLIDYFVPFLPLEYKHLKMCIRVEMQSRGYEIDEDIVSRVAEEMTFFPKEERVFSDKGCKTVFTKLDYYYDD

Torsin-1A (Homo sapiens) [9] = molecular target: Torsin-1A (Homo sapiens) (UniProt O14656); assay: small-molecule binders of mutant TOR1A in lysate, primary screen, cell lysate, small-molecule microarray, COS7 lysate, 635/667 nm fluorescence (AID 1150); conditions: COS7 hTOR1A mutant lysate, 635 nm fluorescence, higher = more signal;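 note: score pools 667 nm emission and signal to noise measuring lysate protein binding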
[10] = test system: Sonic hedgehog protein (Shh); assay: small-molecule binders of Shh protein, primary screen, biochemical, small-molecule microarray, 635/667 nm fluorescence (AID 1151); conditions: small-molecule microarray binding, 635 nm fluorescence; higher = more signal;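 note: Shh protein binding to compounds spotted on small-molecule microarray slides; score combines spot fluorescence intensity with signal-to-noise across triplicate slides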
[11] = E. coli DRC41 culture turbidity changes, primary screen, E. coli filamentation inducer project, strain DRC41, OD650, 48 h (AID 1152);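 note: E. coli MC1000 strain DRC41 lacking acrAB efflux pump and sulA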; conditions: E. coli DRC41 (acrAB sulA), higher = more signal, called active from +8 up or from −8 down
[12] = small-molecule binders of probe aLefty1, primary screen, biochemical, small-molecule microarray, 635/667 nm fluorescence (AID 1153); conditions: higher = more signal;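 note: score merges spot fluorescence with signal-to-noise ratio from the scanned slide images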
[13] = PSAC antagonists in infected red cells, primary screen, cell-based, P. falciparum Indochina, OD700, 1 h (AID 1154); conditions: P. falciparum Indochina infected RBC osmotic lysis, higher = more signal, called active from +8 up or from −8 down
[14] = PSAC antagonists in infected red cells, primary screen, cell-based, P. falciparum Indochina, OD700, 2 h (AID 1155);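 note: lysis reports solute entry through the parasite surface anion channel PSAC; channel blockers reduce lysis of infected cells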; conditions: P. falciparum Indochina infected erythrocytes, osmotic lysis OD700; higher = more signal, called active from +8 up or from −8 down
[15] = osmotic lysis modulators in infected erythrocytes, primary screen, PSAC antagonist project, cell-based, P. falciparum Indochina, OD700, 3 h (AID 1156); conditions: higher = more signal, called active from +8 up or from −8 down
[16] = PSAC antagonists in infected red cells, primary screen, cell-based, P. falciparum Indochina, OD700, 18 h (AID 1157); conditions: P. falciparum Indochina infected erythrocytes, osmotic lysis OD700, 18 h; higher = more signal, called active from +8 up or from −8 down
[17] = modulators of S6 phosphorylation in cells, primary screen, cell-based, A549, cytoblot, luminescence, serum-stimulated (AID 1158); conditions: A549 phospho-S6 cytoblot, 5 h, higher = more signal;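 note: serum-stimulated A549 lung adenocarcinoma cells; signal is phosphorylated S6 detected by cytoblot immunostaining with HRP secondary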
[18] = molecular target: NADPH oxidase 2 (Homo sapiens) (UniProt P04839); assay: NOX2-dependent H2O2 signal modulators, primary screen, NOX inhibitor project, cell-based, HEK293-NOX2, PMA-stimulated, Amplex Red fluorescence (AID 1159); conditions: 45 min, higher = more signal, called active from +8 up or from −8 down; note: test concentration not given here
NADPH oxidase 2 (Homo sapiens), sequence (P04839 whole entry, looked up): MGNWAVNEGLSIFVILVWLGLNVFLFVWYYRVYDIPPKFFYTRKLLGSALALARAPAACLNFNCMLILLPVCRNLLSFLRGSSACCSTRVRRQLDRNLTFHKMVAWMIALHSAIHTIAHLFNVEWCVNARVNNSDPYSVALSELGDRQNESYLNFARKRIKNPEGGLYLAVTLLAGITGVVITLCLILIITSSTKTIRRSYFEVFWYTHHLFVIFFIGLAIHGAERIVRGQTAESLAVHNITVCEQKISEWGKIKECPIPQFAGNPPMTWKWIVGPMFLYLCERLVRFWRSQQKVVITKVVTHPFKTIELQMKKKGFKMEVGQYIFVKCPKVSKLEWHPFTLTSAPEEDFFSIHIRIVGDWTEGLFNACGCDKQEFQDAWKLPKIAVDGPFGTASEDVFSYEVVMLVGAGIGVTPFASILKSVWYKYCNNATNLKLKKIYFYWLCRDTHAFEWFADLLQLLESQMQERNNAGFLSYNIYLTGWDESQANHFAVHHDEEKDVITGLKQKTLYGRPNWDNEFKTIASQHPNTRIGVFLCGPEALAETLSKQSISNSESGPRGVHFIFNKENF

[19] = molecular target: NADPH oxidase 4 (Homo sapiens) (UniProt Q9NPH5); assay: NOX4-dependent H2O2 signal modulators, primary screen, NOX inhibitor project, cell-based, HEK293-NOX4, tetracycline-induced, Amplex Red fluorescence (AID 1160); conditions: 45 min, higher = more signal, called active from +8 up or from −8 down
NADPH oxidase 4 (Homo sapiens), sequence (Q9NPH5 whole entry, looked up): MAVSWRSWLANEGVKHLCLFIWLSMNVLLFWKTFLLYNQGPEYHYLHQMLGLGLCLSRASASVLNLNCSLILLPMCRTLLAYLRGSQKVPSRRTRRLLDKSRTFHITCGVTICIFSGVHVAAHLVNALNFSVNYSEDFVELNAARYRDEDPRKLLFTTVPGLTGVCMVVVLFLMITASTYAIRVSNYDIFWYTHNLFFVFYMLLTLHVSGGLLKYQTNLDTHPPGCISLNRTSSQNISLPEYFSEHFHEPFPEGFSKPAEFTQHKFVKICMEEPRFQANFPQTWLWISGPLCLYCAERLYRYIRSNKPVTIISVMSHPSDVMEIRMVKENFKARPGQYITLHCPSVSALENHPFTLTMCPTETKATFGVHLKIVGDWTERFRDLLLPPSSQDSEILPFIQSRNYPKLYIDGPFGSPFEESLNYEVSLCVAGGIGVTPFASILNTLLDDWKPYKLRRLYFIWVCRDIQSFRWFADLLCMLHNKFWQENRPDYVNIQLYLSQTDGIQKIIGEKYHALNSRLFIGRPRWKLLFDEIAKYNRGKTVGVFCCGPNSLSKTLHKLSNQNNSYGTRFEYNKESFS

[20] = molecular target: NADPH oxidase 5 (Homo sapiens) (UniProt Q96PH1); assay: NOX5-dependent H2O2 signal modulators, primary screen, NOX inhibitor project, cell-based, HEK293-NOX5, Amplex Red fluorescence (AID 1161); conditions: HEK293-NOX5, ionomycin, 45 min, higher = more signal
NADPH oxidase 5 (Homo sapiens), sequence (Q96PH1 whole entry, looked up): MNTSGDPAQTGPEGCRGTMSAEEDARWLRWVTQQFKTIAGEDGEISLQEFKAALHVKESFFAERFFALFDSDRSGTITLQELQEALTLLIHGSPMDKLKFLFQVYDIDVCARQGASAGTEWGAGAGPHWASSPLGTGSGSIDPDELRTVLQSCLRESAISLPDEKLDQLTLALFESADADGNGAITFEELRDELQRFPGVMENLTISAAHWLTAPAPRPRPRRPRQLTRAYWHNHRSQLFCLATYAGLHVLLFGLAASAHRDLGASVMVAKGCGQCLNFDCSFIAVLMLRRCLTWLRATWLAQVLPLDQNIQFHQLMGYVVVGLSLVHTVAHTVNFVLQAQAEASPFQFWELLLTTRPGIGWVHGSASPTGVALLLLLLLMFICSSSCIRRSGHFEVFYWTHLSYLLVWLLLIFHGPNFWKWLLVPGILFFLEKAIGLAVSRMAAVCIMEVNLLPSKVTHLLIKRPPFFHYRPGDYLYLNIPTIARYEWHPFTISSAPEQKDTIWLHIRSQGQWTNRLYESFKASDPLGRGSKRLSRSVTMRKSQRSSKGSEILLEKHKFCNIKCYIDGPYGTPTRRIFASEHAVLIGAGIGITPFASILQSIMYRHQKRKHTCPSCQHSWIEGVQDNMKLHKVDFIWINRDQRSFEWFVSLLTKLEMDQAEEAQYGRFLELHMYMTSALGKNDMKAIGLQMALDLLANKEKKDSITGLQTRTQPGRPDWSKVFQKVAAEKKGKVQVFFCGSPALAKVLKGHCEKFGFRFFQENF

## CN(C)CCCC[C@@H]1NC(=O)[C@@H]2C[C@H](C(=O)NCCCCCCNC(=O)CS)[C@H](c3ccc(O)cc3)N2C1=O
[1]
  composite z-score: 0.412
[2]
  z-score: -0.211 (inactive)
[3]
  z-score: -0.525 (inactive)
[4]
  z-score: 0.549 (inactive)
[5]
  z-score: 0.375 (inactive)
[6]
  composite z-score: -0.406
[7]
  composite z-score: 0.257
Torsin-1A (Homo sapiens) [8]
  composite z-score: 0.71
Torsin-1A (Homo sapiens) [9]
  composite z-score: 0.702
[10]
  composite z-score: 1.62
[11]
  z-score: -1.05 (inactive)
[12]
  composite z-score: 0.0013
[13]
  z-score: 1.19 (inactive)
[14]
  z-score: 0.284 (inactive)
[15]
  z-score: -1.22 (inactive)
[16]
  z-score: 0.0814 (inactive)
[17]
  z-score: 0.58
[18]
  z-score: 0.559 (inactive)
[19]
  z-score: 0.781 (inactive)
[20]
  z-score: 0.873

## CC1CC/C=C\[C@H]2OC34C=CCN(c5ccc6ccccc6c5)C(=O)[C@H]3N(C(C)CO)C(=O)[C@@H]4C2C(=O)O1 (stereo not given in full)
[1]
  composite z-score: -0.786
[2]
  z-score: -0.0174 (inactive)
[3]
  z-score: 0.282 (inactive)
[4]
  z-score: -0.0899 (inactive)
[5]
  z-score: -0.0752 (inactive)
[6]
  composite z-score: -0.926
[7]
  composite z-score: -0.0933
Torsin-1A (Homo sapiens) [8]
  composite z-score: -0.538
Torsin-1A (Homo sapiens) [9]
  composite z-score: -1.15
[10]
  composite z-score: -0.254
[11]
  z-score: -0.114 (inactive)
[12]
  composite z-score: -0.0933
[13]
  z-score: 0.856 (inactive)
[14]
  z-score: 0.222 (inactive)
[15]
  z-score: 0.927 (inactive)
[16]
  z-score: 0.233 (inactive)
[17]
  z-score: -0.347
[18]
  z-score: 0.995 (inactive)
[19]
  z-score: -0.181 (inactive)
[20]
  z-score: 1.58

## COCCCN1C(=O)[C@@]2(c3ccc([N+](=O)[O-])cc3)CC(=O)N(CC34CC5CC(CC(C5)C3)C4)[C@@H]2c2ccc(CO)cc21
[1]
  composite z-score: -0.15
[2]
  z-score: -0.636 (inactive)
[3]
  z-score: -0.453 (inactive)
[4]
  z-score: -1.32 (inactive)
[5]
  z-score: -0.556 (inactive)
[6]
  composite z-score: 0.135
[7]
  composite z-score: -0.138
Torsin-1A (Homo sapiens) [8]
  composite z-score: -0.323
Torsin-1A (Homo sapiens) [9]
  composite z-score: -0.0458
[10]
  composite z-score: 0.791
[11]
  z-score: 0.172 (inactive)
[12]
  composite z-score: -0.298
[13]
  z-score: -0.409 (inactive)
[14]
  z-score: 0.28 (inactive)
[15]
  z-score: 1.48 (inactive)
[16]
  z-score: 0.0583 (inactive)
[17]
  z-score: 0.261
[18]
  z-score: 0.307 (inactive)
[19]
  z-score: 0.183 (inactive)
[20]
  z-score: 0.482

## CN(C)CCCC[C@@H]1NC(=O)[C@@H]2C[C@H](C(=O)NCCCCCN)[C@H](c3cccc(OCCO)c3)N2C1=O
[1]
  composite z-score: 0.132
[2]
  z-score: -0.716 (inactive)
[3]
  z-score: -0.241 (inactive)
[4]
  z-score: -0.118 (inactive)
[5]
  z-score: -0.469 (inactive)
[6]
  composite z-score: 0.909
[7]
  composite z-score: -0.101
Torsin-1A (Homo sapiens) [8]
  composite z-score: 0.433
Torsin-1A (Homo sapiens) [9]
  composite z-score: 0.0162
[10]
  composite z-score: 1.58
[11]
  z-score: 2.96 (inactive)
[12]
  composite z-score: 0.25
[13]
  z-score: 1.11 (inactive)
[14]
  z-score: -0.469 (inactive)
[15]
  z-score: -1.52 (inactive)
[16]
  z-score: -2.07 (inactive)
[17]
  z-score: 2.77
[18]
  z-score: 0.635 (inactive)
[19]
  z-score: 0.585 (inactive)
[20]
  z-score: 1.57

## O=C(NCCN1CCOCC1)[C@@H]1c2ccccc2C(=O)N(Cc2ccccc2C(F)(F)F)[C@H]1c1ccc(CO)cc1
[1]
  composite z-score: -0.316
[2]
  z-score: -0.0154 (inactive)
[3]
  z-score: 0.151 (inactive)
[4]
  z-score: 0.324 (inactive)
[5]
  z-score: -1.32 (inactive)
[6]
  composite z-score: -1.12
[7]
  composite z-score: -0.224
Torsin-1A (Homo sapiens) [8]
  composite z-score: -0.691
Torsin-1A (Homo sapiens) [9]
  composite z-score: 0.0912
[10]
  composite z-score: -0.112
[11]
  z-score: 0.736 (inactive)
[12]
  composite z-score: -0.418
[13]
  z-score: 2.76 (inactive)
[14]
  z-score: -0.191 (inactive)
[15]
  z-score: 1.15 (inactive)
[16]
  z-score: 0.158 (inactive)
[17]
  z-score: -0.328
[18]
  z-score: 0.523 (inactive)
[19]
  z-score: 0.484 (inactive)
[20]
  z-score: 0.772

## COc1ccc(C(=O)Nc2cccc(CN3C(=O)[C@]4(O[C@H](CC(=O)N5Cc6ccccc6C[C@H]5CO)[C@@H]([Si](C)(C)c5ccc(OC)cc5)[C@@H]4C)c4ccccc43)c2)cc1
[1]
  composite z-score: 0.711
[2]
  z-score: -3.89 (inactive)
[3]
  z-score: 0.269 (inactive)
[4]
  z-score: -1.07 (inactive)
[5]
  z-score: -0.442 (inactive)
[6]
  composite z-score: -0.266
[7]
  composite z-score: 0.114
Torsin-1A (Homo sapiens) [8]
  composite z-score: 0.671
Torsin-1A (Homo sapiens) [9]
  composite z-score: 0.701
[10]
  composite z-score: 2.19
[11]
  z-score: 1.66 (inactive)
[12]
  composite z-score: 0.423
[13]
  z-score: 4.02 (inactive)
[14]
  z-score: 1.49 (inactive)
[15]
  z-score: 0.887 (inactive)
[16]
  z-score: 1.04 (inactive)
[17]
  z-score: 0.568
[18]
  z-score: 0.0795 (inactive)
[19]
  z-score: 0.701 (inactive)
[20]
  z-score: 2.01

## C=CCC(OC(C)=O)[C@@H]1[C@@H](N(Cc2ccc(-c3cccc(C(F)(F)F)c3)o2)C(=O)c2ccc(-c3ccccc3)cc2)c2cc(OCCCO)ccc2N1C(=O)c1ccc2ccccc2c1 (stereo not given in full)
[1]
  composite z-score: -0.0266
[2]
  z-score: -0.87 (inactive)
[3]
  z-score: -0.491 (inactive)
[4]
  z-score: -0.477 (inactive)
[5]
  z-score: 0.308 (inactive)
[6]
  composite z-score: 0.177
[7]
  composite z-score: -0.0279
Torsin-1A (Homo sapiens) [8]
  composite z-score: -0.756
Torsin-1A (Homo sapiens) [9]
  composite z-score: -0.322
[10]
  composite z-score: 1.57
[11]
  z-score: -0.251 (inactive)
[12]
  composite z-score: 0.0718
[13]
  z-score: 0.7 (inactive)
[14]
  z-score: -0.125 (inactive)
[15]
  z-score: 1.36 (inactive)
[16]
  z-score: 0.408 (inactive)
[17]
  z-score: 0.921
[18]
  z-score: -1.99 (inactive)
[19]
  z-score: -1.98 (inactive)
[20]
  z-score: -1.09

## CC=CC(O)C1C=CC2C(=O)NC(=O)C2N1Nc1ccc(Cl)cc1Cl (stereo not given)
[1]
  composite z-score: -0.242
[2]
  z-score: 0.323 (inactive)
[3]
  z-score: 0.101 (inactive)
[4]
  z-score: -0.133 (inactive)
[5]
  z-score: 0.467 (inactive)
[6]
  composite z-score: 0.0171
[7]
  composite z-score: -0.176
Torsin-1A (Homo sapiens) [8]
  composite z-score: 0.34
Torsin-1A (Homo sapiens) [9]
  composite z-score: 0.0964
[10]
  composite z-score: 0.443
[11]
  z-score: -1.56 (inactive)
[12]
  composite z-score: 0.169
[13]
  z-score: 0.76 (inactive)
[14]
  z-score: 0.786 (inactive)
[15]
  z-score: 0.0682 (inactive)
[16]
  z-score: 1.29 (inactive)
[17]
  z-score: -0.637
[18]
  z-score: -1.35 (inactive)
[19]
  z-score: -4.61 (inactive)
[20]
  z-score: -3.02
